Calls of active or inactive are those of the source.
Legend:
Albumin (Bos taurus) = Albumin (Bos taurus) (UniProt P02769); experiment: bovine serum albumin binders on microarray, profiling panel, artefact control for SMM control protein annotation, biochemical, small-molecule microarray, Alexa647 label, 635/667 nm fluorescence (AID 1118); conditions: BSA-A647 binding, fluorescence 635 nm, higher = more signal;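 also: score merges 667 nm emission intensity and signal-to-noise per printed compound spot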
Sequence of Albumin (Bos taurus) (P02769 whole entry, looked up): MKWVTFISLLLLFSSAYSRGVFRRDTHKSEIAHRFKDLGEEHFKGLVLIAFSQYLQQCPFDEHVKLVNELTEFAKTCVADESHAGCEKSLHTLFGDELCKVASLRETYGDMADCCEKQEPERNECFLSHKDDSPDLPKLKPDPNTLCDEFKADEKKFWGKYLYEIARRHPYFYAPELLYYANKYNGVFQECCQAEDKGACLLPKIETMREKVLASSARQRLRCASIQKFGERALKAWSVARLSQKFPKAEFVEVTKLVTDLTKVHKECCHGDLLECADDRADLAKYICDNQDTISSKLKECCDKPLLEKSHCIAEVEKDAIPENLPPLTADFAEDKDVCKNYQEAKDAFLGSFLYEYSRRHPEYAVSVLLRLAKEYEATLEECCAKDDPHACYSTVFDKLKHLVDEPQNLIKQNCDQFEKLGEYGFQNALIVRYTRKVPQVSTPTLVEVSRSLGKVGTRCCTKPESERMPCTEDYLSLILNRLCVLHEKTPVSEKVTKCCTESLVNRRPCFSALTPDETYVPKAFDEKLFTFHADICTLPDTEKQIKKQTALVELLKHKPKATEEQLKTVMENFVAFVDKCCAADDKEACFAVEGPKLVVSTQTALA

[1] = small-molecule microarray binders of probe aXIP, primary screen, biochemical, NeuroSMM set, 635/667 nm fluorescence (AID 1119); conditions: higher = more signal, called active from +8 up or from −8 down;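 also: probe is the protein aXip251-270 applied at 1 µg/mL to compound-printed slides; binding of probe to printed compounds measured as 667 nm fluorescence plus signal to noise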
[2] = small-molecule binders of probe aNOTCH3, primary screen, biochemical, small-molecule microarray, 635/667 nm fluorescence (AID 1120); conditions: higher = more signal;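 also: probe is a biotin-tagged antibody raised against NOTCH3 rather than NOTCH3 protein; score merges spot fluorescence near 667 nm with spot signal to noise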
[3] = small-molecule binders of probe aNOTCH2, primary screen, biochemical, small-molecule microarray, 635/667 nm fluorescence (AID 1121); conditions: higher = more signal;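 also: score merges feature fluorescence read at 667 nm with its signal to noise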
[4] = target: Carbonic anhydrase 2 (Homo sapiens) (UniProt P00918); experiment: CAII small-molecule binders, profiling panel, biochemical, small-molecule microarray, Alexa647-labelled CAII (AID 1122); conditions: CAII-A647 binding fluorescence, higher = more signal
[5] = COS7 lysate on small-molecule microarray, probe aHis, 635 nm (AID 1123); conditions: COS7 cell lysate, fluorescence, higher = more signal;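 also: z-score combines 667nm fluorescence intensity with signal-to-noise per printed compound spot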
[6] = compound binding in COS7 lysate, probe aLAP1, primary screen, cell lysate, small-molecule microarray (AID 1124); conditions: probe aLAP1, fluorescence, higher = more signal;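 also: lysate comes from COS7 cells expressing LAP1 and is applied at 0.3 µg/mL; score merges spot fluorescence near 667 nm with signal-to-noise over triplicate slides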
Sam68 (KHDRBS1) = experiment: Sam68 small-molecule binders, primary screen, biochemical, small-molecule microarray, 635 nm fluorescence (AID 1125); conditions: small-molecule microarray binding, higher = more signal;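 also: score merges 667 nm channel intensity with signal to noise over triplicate slides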
[7] = system: Chordin-like protein 2 (CHRDL2); experiment: CHRDL2 small-molecule binders, primary screen, biochemical, small-molecule microarray, 635 nm fluorescence (AID 1126); conditions: small-molecule microarray binding, fluorescence 635 nm; higher = more signal;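 also: printed compound slides probed with Chrdl2 protein at 4 µg/mL for 1 h at 4 C; score merges 667 nm emission intensity with signal to noise over three replicate slides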
[8] = target: Concanavalin-A (Canavalia ensiformis) (UniProt P02866); experiment: ConA small-molecule binders, primary screen, artefact control for SMM control protein annotation, biochemical, small-molecule microarray, Alexa647 label, 635 nm (AID 1127); conditions: ConA-A647 binding fluorescence, higher = more signal;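 also: z combines 667 nm emission intensity with signal-to-noise across three replicate slides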
Sequence of Concanavalin-A (Canavalia ensiformis) (P02866 whole entry, looked up): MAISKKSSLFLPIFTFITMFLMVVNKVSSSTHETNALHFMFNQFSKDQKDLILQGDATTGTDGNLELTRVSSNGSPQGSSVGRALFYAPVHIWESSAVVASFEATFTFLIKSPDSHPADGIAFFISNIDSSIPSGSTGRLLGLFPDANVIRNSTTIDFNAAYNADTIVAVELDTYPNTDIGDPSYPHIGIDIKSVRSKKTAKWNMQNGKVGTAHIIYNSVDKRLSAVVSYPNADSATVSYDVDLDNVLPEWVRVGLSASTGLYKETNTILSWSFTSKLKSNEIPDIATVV

[9] = anti-His antibody binders, primary screen, artefact control for SMM control protein annotation, biochemical, small-molecule microarray, 635 nm fluorescence (AID 1128); conditions: anti-His Alexa647 antibody binding, higher = more signal;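 also: score merges feature fluorescence with signal-to-noise for each printed compound spot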
[10] = system: Human papillomavirus type 1a E7 protein (residues 1-88); experiment: HPV1a E7 small-molecule binders, primary screen, biochemical, small-molecule microarray, residues 1-88, 635 nm (AID 1129); conditions: small-molecule microarray binding, fluorescence 635 nm; higher = more signal
[11] = target: Focal adhesion kinase 1 (Homo sapiens) (UniProt Q05397); experiment: small-molecule microarray binders of FAK, primary screen, biochemical, 635/667 nm fluorescence, BSA, DTT (AID 1130); conditions: PTK2 binding, 635 nm fluorescence, higher = more signal;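 also: composite of spot emission at 667 nm and signal to noise over triplicate slides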
Sequence of Focal adhesion kinase 1 (Homo sapiens) (Q05397 whole entry, looked up): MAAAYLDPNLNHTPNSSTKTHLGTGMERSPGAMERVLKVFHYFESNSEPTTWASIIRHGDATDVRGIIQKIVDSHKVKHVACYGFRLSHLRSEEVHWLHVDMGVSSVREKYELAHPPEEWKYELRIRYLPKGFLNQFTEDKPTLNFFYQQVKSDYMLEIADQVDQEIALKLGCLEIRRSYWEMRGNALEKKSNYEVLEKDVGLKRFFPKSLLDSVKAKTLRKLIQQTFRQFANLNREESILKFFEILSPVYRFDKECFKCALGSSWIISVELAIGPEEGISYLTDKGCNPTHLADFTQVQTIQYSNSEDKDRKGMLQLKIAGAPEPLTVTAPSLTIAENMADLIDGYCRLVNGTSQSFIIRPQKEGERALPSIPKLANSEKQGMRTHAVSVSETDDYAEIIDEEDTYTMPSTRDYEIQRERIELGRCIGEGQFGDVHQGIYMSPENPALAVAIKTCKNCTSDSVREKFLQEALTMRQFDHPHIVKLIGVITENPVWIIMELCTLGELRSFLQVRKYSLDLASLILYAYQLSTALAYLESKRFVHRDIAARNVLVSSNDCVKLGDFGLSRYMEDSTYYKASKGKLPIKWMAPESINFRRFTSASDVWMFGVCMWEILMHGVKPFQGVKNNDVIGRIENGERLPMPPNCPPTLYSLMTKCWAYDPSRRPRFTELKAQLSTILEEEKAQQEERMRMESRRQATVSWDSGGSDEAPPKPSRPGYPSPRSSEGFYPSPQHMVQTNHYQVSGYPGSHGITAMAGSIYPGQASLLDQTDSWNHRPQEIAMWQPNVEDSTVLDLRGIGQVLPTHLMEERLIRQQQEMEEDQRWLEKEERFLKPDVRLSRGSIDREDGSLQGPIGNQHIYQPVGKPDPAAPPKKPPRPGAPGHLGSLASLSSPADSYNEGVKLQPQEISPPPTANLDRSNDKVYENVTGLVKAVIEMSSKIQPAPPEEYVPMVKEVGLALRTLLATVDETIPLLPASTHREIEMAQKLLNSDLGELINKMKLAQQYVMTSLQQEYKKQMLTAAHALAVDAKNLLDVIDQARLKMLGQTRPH

[12] = system: Fibrinogen (Alexa647-labelled); experiment: fibrinogen binders on compound microarrays, profiling panel, artefact control for SMM control-protein annotation, biochemical, small-molecule microarray, 635/667 nm fluorescence (AID 1131); conditions: fibrinogen-A647 binding fluorescence, higher = more signal;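 also: z-score merges 667 nm fluorescence with per-spot signal-to-noise over triplicate slides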
[13] = target: Follistatin (Homo sapiens) (UniProt P19883); experiment: follistatin binders on small-molecule microarrays, primary screen, biochemical, small-molecule microarray, 635/667 nm fluorescence (AID 1132); conditions: FST binding, 635 nm fluorescence, higher = more signal
Sequence of Follistatin (Homo sapiens) (P19883 whole entry, looked up): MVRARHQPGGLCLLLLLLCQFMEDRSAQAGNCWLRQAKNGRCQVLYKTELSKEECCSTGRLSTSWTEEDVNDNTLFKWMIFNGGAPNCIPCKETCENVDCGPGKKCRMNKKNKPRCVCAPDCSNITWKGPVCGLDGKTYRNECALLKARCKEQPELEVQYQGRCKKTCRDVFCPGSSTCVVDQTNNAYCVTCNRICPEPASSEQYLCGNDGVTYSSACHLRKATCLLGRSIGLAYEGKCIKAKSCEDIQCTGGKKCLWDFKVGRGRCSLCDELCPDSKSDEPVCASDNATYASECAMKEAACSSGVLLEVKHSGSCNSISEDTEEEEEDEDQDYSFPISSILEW

[14] = target: Fibroblast growth factor 2 (Homo sapiens) (UniProt P09038); experiment: FGF2 binders on small-molecule microarrays, primary screen, biochemical, small-molecule microarray, 635/667 nm fluorescence (AID 1133); conditions: small-molecule microarray binding, FGF2, fluorescence 635/667; higher = more signal
Sequence of Fibroblast growth factor 2 (Homo sapiens) (P09038 whole entry, looked up): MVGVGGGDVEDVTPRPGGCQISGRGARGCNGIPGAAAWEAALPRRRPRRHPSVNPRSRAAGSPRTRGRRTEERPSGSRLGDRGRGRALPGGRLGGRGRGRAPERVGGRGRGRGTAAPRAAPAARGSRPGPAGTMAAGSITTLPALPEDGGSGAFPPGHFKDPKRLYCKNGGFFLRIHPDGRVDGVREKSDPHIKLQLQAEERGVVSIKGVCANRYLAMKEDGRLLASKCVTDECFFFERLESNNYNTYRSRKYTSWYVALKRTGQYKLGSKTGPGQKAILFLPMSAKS

[15] = mitochondrial membrane potential change in A549 cells, profiling panel, cell-based, JC-1 fluorescence, basal, 24 h, 100 nL (AID 1138); conditions: higher = more signal;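 also: A549 lung adenocarcinoma cells under basal conditions with no added stimulus; test concentration not given here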
Lefty1 = Lefty1 binders on small-molecule microarrays, primary screen, biochemical, small-molecule microarray, 635/667 nm fluorescence (AID 1139); conditions: small-molecule microarray binding, fluorescence 635/667; higher = more signal
[16] = system: wheat germ agglutinin (Triticum aestivum), Alexa647-labelled; experiment: wheat germ agglutinin binders on compound microarrays, profiling panel, artefact control for SMM control-protein annotation, biochemical, small-molecule microarray, 635/667 nm fluorescence (AID 1140); conditions: WGA-A647 binding, 635 nm fluorescence, higher = more signal;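 also: score merges 667 nm feature emission with signal to noise over triplicate slides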
[17] = target: Luciferin 4-monooxygenase (Photinus pyralis) (UniProt P08659); experiment: firefly luciferase enzyme inhibitors, primary screen, biochemical, luminescence, purified enzyme, 2006 set (AID 1141); conditions: SteadyGlo luminescence, 30 min, higher = more signal, called active from +8 up or from −8 down;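 also: cell-free assay with purified firefly luciferase at 100 ng per well in PBS; test concentration not given here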
Sequence of Luciferin 4-monooxygenase (Photinus pyralis) (P08659 whole entry, looked up): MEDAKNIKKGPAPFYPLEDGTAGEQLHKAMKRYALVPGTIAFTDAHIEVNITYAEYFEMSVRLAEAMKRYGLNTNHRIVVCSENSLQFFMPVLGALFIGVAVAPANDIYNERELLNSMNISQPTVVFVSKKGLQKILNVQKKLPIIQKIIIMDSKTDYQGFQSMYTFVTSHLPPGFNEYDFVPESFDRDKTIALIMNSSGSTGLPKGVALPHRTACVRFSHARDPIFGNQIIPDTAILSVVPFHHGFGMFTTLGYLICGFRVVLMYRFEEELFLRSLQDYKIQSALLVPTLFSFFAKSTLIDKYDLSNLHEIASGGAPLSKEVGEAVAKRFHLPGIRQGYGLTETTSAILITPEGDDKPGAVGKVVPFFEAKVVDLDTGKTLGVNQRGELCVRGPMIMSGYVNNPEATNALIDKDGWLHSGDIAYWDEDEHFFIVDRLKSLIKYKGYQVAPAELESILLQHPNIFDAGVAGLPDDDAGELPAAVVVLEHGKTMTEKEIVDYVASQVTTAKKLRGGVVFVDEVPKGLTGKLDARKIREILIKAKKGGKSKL

Compound | composite z-score (Albumin (Bos taurus)) | composite Z-score [1] | composite z-score [2] | composite z-score [3] | composite z-score [4] | composite z-score [5] | composite z-score [6] | composite z-score (Sam68 (KHDRBS1)) | composite z-score [7] | composite z-score [8] | composite z-score [9] | composite z-score [10] | composite z-score [11] | composite z-score [12] | composite z-score [13] | composite z-score [14] | z-score [15] | composite z-score (Lefty1) | composite z-score [16] | z-score [17]
O=C(CS)NCCCCCNC(=O)[C@@H]1C[C@@H]2C(=O)N3CCC[C@H]3C(=O)N2[C@@H]1c1ccc(O)cc1 | -0.683 | 0.647 (inactive) | -0.0587 | -0.151 | 0.636 | 1.86 | 0.363 | 0.928 | -0.0012 | 1.15 | 3.22 | 1.12 | 0.0999 | -0.174 | 1.26 | 1.34 | 0.605 | -0.0581 | -0.339 | -1.59 (inactive)
COCCCNC(=O)[C@]1(CCS(=O)(=O)c2ccccc2)N=C(c2ccc(OCCCO)cc2)O[C@@H]1c1ccccc1 | 0.88 | -0.263 (inactive) | 0.558 | 0.284 | 0.751 | 2.99 | 1.75 | 1.3 | 0.0923 | 1.1 | 1.85 | 1.27 | 1.57 | 0.997 | 0.892 | 1.36 | 1.3 | 0.136 | 0.455 | -1.45 (inactive)
NC(=O)NCC#Cc1ccc2c(c1)[C@]1(C(=O)N2)[C@H](c2ccc(OCCO)cc2)N2[C@H](c3ccccc3)[C@H](c3ccccc3)OC(=O)[C@H]2[C@@H]1C(=O)N1CCCCCCC1 | 0.435 | 5.46 (inactive) | 2.08 | 1.13 | 0.894 | 2.81 | 0.669 | 1.23 | 1.13 | 1.14 | 0.418 | 1.18 | 1.08 | 0.41 | 1.39 | 1.15 | -1 | 1.64 | 1.44 | -0.254 (inactive)
CC(C)(C)OC(=O)CC[C@@]1(C(=O)N2CCCCC2)N=C(c2ccc(OCCCO)cc2)O[C@@H]1c1ccccc1N=[N+]=[N-] | 0.943 | -0.15 (inactive) | 0.4 | 0.127 | 0.775 | 2.94 | 1.58 | 1.29 | 0.142 | 1.17 | 2.83 | 1.27 | 1.7 | 0.99 | 1.26 | 0.722 | 1.95 | 0.0141 | 1.25 | -11.7 (active)
O=C1O[C@@H](c2ccccc2)[C@@H](c2ccccc2)N2[C@@H](c3ccc(O)cc3)[C@]3(C(=O)Nc4ccc(C#CC5=CCCCC5)cc43)[C@@H](C(=O)Nc3nc4ccccc4s3)[C@H]12 | 0.787 | -0.199 (inactive) | 0.887 | 0.47 | 0.58 | 2.03 | 0.784 | 1.29 | 0.842 | 1.1 | 1.15 | 1.22 | 0.32 | 0.852 | 1.25 | 1.35 | -1.8 | 1.54 | 1.32 | -1.34 (inactive)
Cc1ccc(S[C@]2(C(=O)O)CC(=O)N(Cc3ccccc3C(F)(F)F)[C@@H]2c2ccc(CO)cc2)cc1 | -0.283 | -0.612 (inactive) | -0.128 | -0.164 | 0.653 | 1.79 | -0.67 | -0.298 | -1.6 | -0.373 | -0.916 | -0.543 | 0.0068 | -0.772 | -0.238 | -1.18 | 0.391 | -1.27 | -0.475 | 0.989 (inactive)
C=CCC(OC(C)=O)[C@@H]1[C@@H](N(Cc2ccc(-c3cccc(C(F)(F)F)c3)o2)C(=O)c2cccc3ccccc23)c2cc(OCCCO)ccc2N1C(=O)c1ccc(-c2ccccc2)cc1 (stereo not given in full) | -0.0913 | -0.0505 (inactive) | 0.0058 | -0.053 | -0.406 | -0.647 | -0.272 | -0.407 | 0.634 | -0.402 | 0.955 | -0.661 | -0.438 | -0.739 | 0.999 | 0.598 | -0.328 | 0.641 | -0.643 | 0.23 (inactive)
O=C1NC(=O)C2C1C=CC(C(O)CCc1ccccc1)N2Nc1ccccn1 (stereo not given) | 0.558 | 1.62 (inactive) | -0.145 | -0.0116 | 0.894 | 1.02 | 1.59 | 0.438 | 0.0374 | 0.891 | -0.0572 | 0.495 | 0.318 | 0.415 | 0.269 | -0.157 | 0.681 | -0.139 | 0.589 | -1.13 (inactive)
CC(C)c1ccc(NN2C(C(O)c3ccccn3)C=CC3C(=O)N(c4ccccc4)C(=O)C32)cc1 (stereo not given) | 0.835 | -0.232 (inactive) | 0.447 | 0.142 | 0.808 | 2.92 | 0.881 | 1.32 | -0.159 | 1.1 | 0.75 | 1.28 | 0.405 | 0.947 | 1.28 | 1.48 | 1.14 | 1.18 | 0.976 | -1.5 (inactive)
CC(C)C[C@H]1NC(=O)[C@H](C)NC(=O)[C@@]23C(=O)N[C@@H](Cc4ccccc4)C2[C@H](C)[C@@]2(C)O[C@H]2C3/C=C/C/C=C\CNC1=O (stereo not given in full) | 0.876 | -0.155 (inactive) | -0.227 | -0.172 | 0.734 | -0.38 | -0.229 | 0.371 | 0.409 | -0.565 | 0.528 | -0.071 | -0.0739 | -1.65 | 0.321 | -0.28 | 0.141 | 0.253 | 0.649 | -0.8 (inactive)
C=C(COC)C(=O)CC[C@H](OC(=O)c1ccccc1-c1ccccc1C(=O)O)c1ccc(CO)o1 | -0.701 | 0.403 (inactive) | -0.203 | -0.14 | 0.365 | -0.264 | 0.134 | 0.807 | 0.55 | 0.332 | 0.581 | 0.154 | 0.36 | -0.576 | 1.35 | 1.66 | -0.666 | 1.5 | -0.2 | -0.846 (inactive)

Source: PubChem BioAssay
